Measured values published in publication PMC7862700, “An all-to-all approach to the identification of sequence-specific readers for epigenetic DNA modifications on cytosine”.

Columns and labels:
Assay in all cases: DAPPL (digital affinity profiling via proximity ligation, sequencing); 10 mM Tris-HCl pH 7.5, 50 mM NaCl, 1 mM DTT, 4% glycerol, room temperature, 30 min; GST-TFs on glutathione beads, 16-mer random dsDNA library, 0.1% formaldehyde crosslink after washing; high values mean tight binding
Conditions in all cases: protein: recombinant; tags: N-terminal GST; dsDNA, one strand shown
FLI1 = target: T1, FLI1 (Homo sapiens, UniProt Q01543 1-452)
T1 sequence: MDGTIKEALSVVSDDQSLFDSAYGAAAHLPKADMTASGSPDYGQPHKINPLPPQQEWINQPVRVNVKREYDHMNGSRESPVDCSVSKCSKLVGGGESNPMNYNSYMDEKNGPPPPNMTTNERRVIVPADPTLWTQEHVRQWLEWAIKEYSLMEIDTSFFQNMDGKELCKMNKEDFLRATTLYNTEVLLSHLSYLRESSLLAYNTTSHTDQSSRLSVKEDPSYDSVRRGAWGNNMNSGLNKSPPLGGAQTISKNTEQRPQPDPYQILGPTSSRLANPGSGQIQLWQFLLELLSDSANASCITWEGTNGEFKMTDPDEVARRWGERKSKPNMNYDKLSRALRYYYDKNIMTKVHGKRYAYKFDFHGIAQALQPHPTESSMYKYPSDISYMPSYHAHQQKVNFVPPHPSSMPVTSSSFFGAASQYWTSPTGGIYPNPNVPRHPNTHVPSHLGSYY
Summary of the method: (§1)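 In yeast, human transcription factors were expressed with a GST fusion, then pulled down on glutathione beads and given DNA barcodes. Pooled with a tag-only sample, they were exposed to 200 nmole of a 16-mer random double-stranded DNA library (Tris/NaCl/DTT/glycerol buffer, room temperature, 30 min), washed, crosslinked with 0.1% formaldehyde, proximity-ligated using BsaI/T4 ligase for 1 h at 37 °C, PCR-amplified and read on an Illumina NextSeq500. Each hexamer's frequency of reads for a factor, divided by the matching frequency for the tag-only sample, gives the binding signal.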

GABPA = target: T2, GABPA (Homo sapiens, UniProt Q06546 1-454)
T2 sequence: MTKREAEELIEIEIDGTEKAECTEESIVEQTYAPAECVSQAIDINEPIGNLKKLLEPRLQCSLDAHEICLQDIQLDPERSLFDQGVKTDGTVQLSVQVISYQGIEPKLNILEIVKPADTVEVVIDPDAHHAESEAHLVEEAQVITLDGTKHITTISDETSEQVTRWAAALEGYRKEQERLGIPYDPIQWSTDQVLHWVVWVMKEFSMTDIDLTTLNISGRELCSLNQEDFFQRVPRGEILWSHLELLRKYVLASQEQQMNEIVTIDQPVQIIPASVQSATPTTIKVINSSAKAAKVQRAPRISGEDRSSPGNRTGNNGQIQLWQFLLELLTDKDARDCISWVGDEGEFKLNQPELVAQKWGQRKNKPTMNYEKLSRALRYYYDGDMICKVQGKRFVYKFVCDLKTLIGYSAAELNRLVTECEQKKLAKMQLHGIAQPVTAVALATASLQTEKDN
Summary of the method: as §1

ELF4 = ELF4 (Homo sapiens, UniProt Q99607 1-663)
Chain of ELF4 (Q99607 whole entry): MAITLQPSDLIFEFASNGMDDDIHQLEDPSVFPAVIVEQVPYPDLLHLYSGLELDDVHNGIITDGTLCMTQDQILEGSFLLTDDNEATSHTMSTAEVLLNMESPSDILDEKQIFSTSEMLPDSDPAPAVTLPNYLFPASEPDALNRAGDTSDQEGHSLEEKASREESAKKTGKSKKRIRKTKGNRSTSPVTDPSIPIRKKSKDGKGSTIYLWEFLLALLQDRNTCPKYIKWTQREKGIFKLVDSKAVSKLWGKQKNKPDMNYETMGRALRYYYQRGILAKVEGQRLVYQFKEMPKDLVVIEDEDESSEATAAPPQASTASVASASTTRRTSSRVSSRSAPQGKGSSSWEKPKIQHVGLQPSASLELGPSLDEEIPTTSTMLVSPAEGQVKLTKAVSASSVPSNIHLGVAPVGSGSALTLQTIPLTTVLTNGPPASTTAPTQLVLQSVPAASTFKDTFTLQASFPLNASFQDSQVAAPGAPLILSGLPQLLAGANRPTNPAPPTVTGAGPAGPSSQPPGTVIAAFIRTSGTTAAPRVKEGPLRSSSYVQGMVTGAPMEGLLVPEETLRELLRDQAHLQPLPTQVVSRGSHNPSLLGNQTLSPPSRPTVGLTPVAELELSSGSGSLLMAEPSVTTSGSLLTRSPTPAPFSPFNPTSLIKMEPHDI
Summary of the method: as §1

ERF = target: T3, ERF (Homo sapiens, UniProt P50548 1-548)
T3 sequence: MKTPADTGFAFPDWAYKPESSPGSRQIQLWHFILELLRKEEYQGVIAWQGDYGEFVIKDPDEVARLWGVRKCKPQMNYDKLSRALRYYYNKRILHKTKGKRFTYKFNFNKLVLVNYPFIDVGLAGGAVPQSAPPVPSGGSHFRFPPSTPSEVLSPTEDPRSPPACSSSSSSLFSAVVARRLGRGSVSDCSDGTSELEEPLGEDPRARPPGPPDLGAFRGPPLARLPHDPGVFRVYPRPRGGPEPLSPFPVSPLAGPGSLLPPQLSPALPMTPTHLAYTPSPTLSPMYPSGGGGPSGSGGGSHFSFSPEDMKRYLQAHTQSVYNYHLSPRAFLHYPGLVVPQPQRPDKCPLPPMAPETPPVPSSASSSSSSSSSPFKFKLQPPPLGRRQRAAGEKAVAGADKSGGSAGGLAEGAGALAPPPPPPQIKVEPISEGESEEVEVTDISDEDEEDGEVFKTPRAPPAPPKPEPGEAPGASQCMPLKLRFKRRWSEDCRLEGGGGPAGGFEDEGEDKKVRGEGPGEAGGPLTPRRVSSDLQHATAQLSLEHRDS
Summary of the method: as §1

SPDEF = target: T4, SPDEF (Homo sapiens, UniProt O95238 1-335)
T4 sequence: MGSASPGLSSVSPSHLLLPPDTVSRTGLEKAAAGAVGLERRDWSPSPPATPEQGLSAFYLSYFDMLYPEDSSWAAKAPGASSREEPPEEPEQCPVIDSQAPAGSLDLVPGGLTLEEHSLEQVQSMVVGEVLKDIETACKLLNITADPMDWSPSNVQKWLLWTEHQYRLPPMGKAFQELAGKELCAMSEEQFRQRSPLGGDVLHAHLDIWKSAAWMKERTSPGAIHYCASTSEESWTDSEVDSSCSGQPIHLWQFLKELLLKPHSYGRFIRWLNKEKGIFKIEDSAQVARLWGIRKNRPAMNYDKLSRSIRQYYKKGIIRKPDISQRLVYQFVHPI
Summary of the method: as §1

ETV7 = target: T5, ETV7 (Homo sapiens, UniProt Q9Y603 1-341)
T5 sequence: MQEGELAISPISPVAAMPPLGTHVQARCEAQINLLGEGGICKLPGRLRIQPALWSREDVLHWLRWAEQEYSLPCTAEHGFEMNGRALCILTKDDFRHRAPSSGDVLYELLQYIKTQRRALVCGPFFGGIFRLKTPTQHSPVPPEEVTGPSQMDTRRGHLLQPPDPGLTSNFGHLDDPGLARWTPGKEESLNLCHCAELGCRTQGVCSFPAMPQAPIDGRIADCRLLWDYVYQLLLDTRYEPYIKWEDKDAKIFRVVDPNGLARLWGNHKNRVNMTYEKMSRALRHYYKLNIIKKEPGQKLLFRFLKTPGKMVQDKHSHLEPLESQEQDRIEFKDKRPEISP
Summary of the method: as §1

ETV3 = target: T6, ETV3 (Homo sapiens, UniProt P41162-2 1-143)
T6 sequence: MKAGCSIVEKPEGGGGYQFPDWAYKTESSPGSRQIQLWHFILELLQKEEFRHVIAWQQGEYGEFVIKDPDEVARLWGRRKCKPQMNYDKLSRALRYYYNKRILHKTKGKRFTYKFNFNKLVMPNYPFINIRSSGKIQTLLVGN
Summary of the method: as §1

ETV6 = ETV6 (Homo sapiens, UniProt P41212 1-452)
Chain of ETV6 (P41212 whole entry): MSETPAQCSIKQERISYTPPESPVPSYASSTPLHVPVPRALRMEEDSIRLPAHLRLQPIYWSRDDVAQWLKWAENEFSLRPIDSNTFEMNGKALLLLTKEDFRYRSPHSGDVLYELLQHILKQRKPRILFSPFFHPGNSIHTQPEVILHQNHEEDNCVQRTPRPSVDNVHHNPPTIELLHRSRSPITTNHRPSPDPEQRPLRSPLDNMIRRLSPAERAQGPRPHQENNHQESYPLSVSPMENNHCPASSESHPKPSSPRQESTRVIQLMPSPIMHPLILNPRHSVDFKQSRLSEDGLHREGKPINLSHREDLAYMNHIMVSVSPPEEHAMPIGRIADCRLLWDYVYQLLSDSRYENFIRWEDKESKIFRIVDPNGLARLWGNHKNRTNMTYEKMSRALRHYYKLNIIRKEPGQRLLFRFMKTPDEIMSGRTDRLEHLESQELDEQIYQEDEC
Summary of the method: as §1

Q: How did the binding signal (FLI1) turn out when ACCGTT was run?
A: The binding signal was 1.03 fold enrichment (6-mer frequency, TF over GST control).

Q: What about the binding signal (GABPA) of the same sequence?
A: Its binding signal is 1.02 fold enrichment (6-mer frequency, TF over GST control).

Q: What about the binding signal (ELF4) of the same sequence?
A: Its binding signal is 1 fold enrichment (6-mer frequency, TF over GST control).

Q: And the binding signal (ERF)?
A: Its binding signal is 1.05 fold enrichment (6-mer frequency, TF over GST control).

Q: What about the binding signal (SPDEF) of the same sequence?
A: Its binding signal is 1.01 fold enrichment (6-mer frequency, TF over GST control).

Q: And the binding signal (ETV7)?
A: The binding signal was 1.08 fold enrichment (6-mer frequency, TF over GST control).

Q: And the binding signal (ETV3)?
A: Its binding signal is 1.01 fold enrichment (6-mer frequency, TF over GST control).

Q: And the binding signal (ETV6)?
A: Its binding signal is 1 fold enrichment (6-mer frequency, TF over GST control).
